Read-out in assay [1]: Monokine induced gamma interferon (MIG), CXCL9 (gene 4283)
Put plainly: BSK_3C_MIG: BioMAP Diversity Plus: 3C Assay for Monokine induced gamma interferon (MIG) Biomarker Activity (AID 2283021). The conditions noted are these: primary human endothelial cells (HUVEC); actives raise or lower the signal. The essentials: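 HUVEC primary endothelial cultures dosed with chemical; MIG quantified by ELISA at 24 h. Data fitted bidirectionally against DMSO control, with parallel SRB total-protein staining for cytotoxicity.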

Assay [2] can be described thus: BSK_3C_SRB: Viability Assessment in the BioMAP Diversity Plus: 3C Assay (AID 2283023).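 Note: fitted both ways against DMSO so a hit may be signal rise or drop.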 The following applies: primary human endothelial cells (HUVEC). The procedure, abridged: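 Primary human umbilical vein endothelial cells in the 3C system were read 24 h after compound dosing. Total protein was stained with 0.1% sulforhodamine B after 10% TCA fixation and read at 560 nm, with bidirectional fitting against DMSO as baseline.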

Read-out in assay [3]: Matrix Metallopeptidase 1 (MMP1), MMP1 (gene 4312)
As to the kind of experiment: BSK_BE3C_MMP1: BioMAP Diversity Plus: BE3C Assay for Matrix Metallopeptidase 1 (MMP1) Biomarker Activity (AID 2283024). The conditions noted are these: primary human bronchial epithelial cells; actives raise or lower the signal. The procedure, abridged:
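Human primary bronchial epithelial cells (BE3C system) dosed for 24 h; MMP-1 quantified by ELISA. Bidirectional fit against DMSO; cytotoxicity tracked in parallel cultures by SRB total-protein staining.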

A short description of assay [4]: BSK_3C_Vis: BioMAP Diversity Plus: 3C Assay for Morphology Visualization (AID 2283025).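 For AC50: light microscopy image of cell morphology used as background control.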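 Note: fitted both ways so gain or loss versus DMSO counts.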 The conditions noted are these: primary human endothelial cells (HUVEC). The procedure, abridged: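 Human umbilical vein endothelial cell morphology was inspected by light microscopy 24 h after chemical dosing; scored bidirectionally relative to DMSO.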
Read-out in assay [5]: Pselectin, SELP (gene 6403)
Put plainly: BSK_4H_Pselectin: BioMAP Diversity Plus: 4H Assay for Pselectin Biomarker Activity (AID 2283026). The conditions noted are these: primary human endothelial cells (HUVEC); actives raise or lower the signal. The procedure, abridged:
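Primary human umbilical vein endothelial cells were treated 24 h, and cell-surface P-selectin was then quantified by ELISA. Bidirectional fit versus DMSO; cytotoxicity checked in parallel cultures by SRB total-protein staining.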

Assay [6] in a line: BSK_4H_SRB: Viability Assessment in the BioMAP Diversity Plus: 4H Assay (AID 2283027). The conditions noted are these: primary human endothelial cells (HUVEC). The essentials: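 Human umbilical vein endothelial cells, 24 h after chemical dosing; total protein measured by 0.1% sulforhodamine B staining after 10% TCA fixation, read at 560 nm. Bidirectional fitting against DMSO.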

Assay [7] can be described thus: BSK_BE3C_SRB: Viability Assessment in the BioMAP Diversity Plus: BE3C Assay (AID 2283028). The conditions noted are these: primary human bronchial epithelial cells. The procedure, abridged:
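Human primary bronchial epithelial cells were exposed to test chemicals for 24 h. Total protein in parallel cultures was then measured by staining with 0.1% sulforhodamine B after 10% TCA fixation, with absorbance read at 560 nm. Activity was fitted bidirectionally against DMSO.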

Read-out in assay [8]: Thrombomodulin, THBD (gene 7056)
As to the kind of experiment: BSK_3C_Thrombomodulin: BioMAP Diversity Plus: 3C Assay for Thrombomodulin Biomarker Activity (AID 2283029). The conditions noted are these: primary human endothelial cells (HUVEC); actives raise or lower the signal. The procedure, abridged: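 Human umbilical vein endothelial cells were exposed to chemicals for 24 h; cell-surface thrombomodulin quantified by ELISA, with bidirectional fitting against DMSO baseline.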

Read-out in assay [9]: Urokinase-type plasminogen activator receptor (uPAR), PLAUR (gene 5329)
As to the kind of experiment: BSK_4H_uPAR: BioMAP Diversity Plus: 4H Assay for Urokinase-type plasminogen activator receptor (uPAR) Biomarker Activity (AID 2283030). The conditions noted are these: primary human endothelial cells (HUVEC); actives raise or lower the signal. The essentials: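 Primary human umbilical vein endothelial cells were exposed to chemical for 24 h before cell-surface uPAR was quantified by ELISA. Activity was fitted bidirectionally against the DMSO negative control baseline.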

Read-out in assay [10]: Vascular endothelial growth factor receptor 2 (Homo sapiens) (UniProt P35968)
Put plainly: BSK_4H_VEGFRII: BioMAP Diversity Plus: 4H Assay for Vascular endothelial growth factor receptor 2 (VEGFR2) Biomarker Activity (AID 2283031). The conditions noted are these: primary human endothelial cells (HUVEC); actives raise or lower the signal. The procedure, abridged: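 Primary human umbilical vein endothelial cells in the BioMAP 4H system were dosed with test chemical, and 24 h later VEGFRII was measured by ELISA. Activity was fitted bidirectionally against DMSO as negative control and baseline.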

Read-out in assay [11]: Human Leukocyte Antigen - DR isotype (HLADR), HLA-DRA (gene 3122)
As to the kind of experiment: BSK_BE3C_HLADR: BioMAP Diversity Plus: BE3C Assay for Human Leukocyte Antigen - DR isotype (HLADR) Biomarker Activity (AID 2283032). The conditions noted are these: primary human bronchial epithelial cells; actives raise or lower the signal. The procedure, abridged:
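Human primary bronchial epithelial cells (BE3C system) exposed to compound for 24 hours; cell-surface HLA-DR measured by ELISA, fitted bidirectionally relative to DMSO. Total protein by SRB in parallel cultures tracked cytotoxicity.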

Read-out in assay [12]: Vascular cell adhesion molecule 1 (VCAM1), VCAM1 (gene 7412)
Put plainly: BSK_4H_VCAM1: BioMAP Diversity Plus: 4H Assay for Vascular cell adhesion molecule 1 (VCAM1) Biomarker Activity (AID 2283033). The conditions noted are these: primary human endothelial cells (HUVEC); actives raise or lower the signal. The procedure, abridged:
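Primary human umbilical vein endothelial cells, 4H stimulation system, treated for 24 h; cell-surface VCAM-1 quantified by ELISA. Bidirectional fitting against DMSO; cytotoxicity tracked by SRB total-protein staining in parallel cultures.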

Read-out in assay [13]: Interferon-gamma inducible Protein 10 (IP10), CXCL10 (gene 3627)
As to the kind of experiment: BSK_BE3C_IP10: BioMAP Diversity Plus: BE3C Assay for Interferon-gamma inducible Protein 10 (IP10) Biomarker Activity (AID 2283034). The following applies: primary human bronchial epithelial cells; actives raise or lower the signal. The essentials: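 Primary human bronchial epithelial cells, with IP-10 measured by ELISA 24 hours after chemical dosing. Bidirectional fit against DMSO; cytotoxicity checked by SRB total protein staining in parallel cultures.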

Read-out in assay [14]: Monokine induced gamma interferon (MIG), CXCL9 (gene 4283)
Put plainly: BSK_BE3C_MIG: BioMAP Diversity Plus: BE3C Assay for Monokine induced gamma interferon (MIG) Biomarker Activity (AID 2283035). The following applies: primary human bronchial epithelial cells; actives raise or lower the signal. The procedure, abridged:
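Primary human bronchial epithelial cells treated for 24 h; MIG levels measured by ELISA, fitted bidirectionally versus DMSO. Parallel SRB total-protein staining assessed cytotoxicity.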

Read-out in assay [15]: Transforming growth factor beta 1 (TGFb1), TGFB1 (gene 7040)
Put plainly: BSK_BE3C_TGFb1: BioMAP Diversity Plus: BE3C Assay for Transforming growth factor beta 1 (TGFb1) Biomarker Activity (AID 2283036). The following applies: primary human bronchial epithelial cells; actives raise or lower the signal. The procedure, abridged:
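Primary human bronchial epithelial cells dosed with chemical; TGF-b1 measured by ELISA 24 h after dosing. Bidirectional curve fitting against DMSO negative control; SRB total-protein staining in parallel cultures gauged cytotoxicity.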

Read-out in assay [16]: Plasminogen activator inhibitor-1 (PAI1), SERPINE1 (gene 5054)
As to the kind of experiment: BSK_BE3C_PAI1: BioMAP Diversity Plus: BE3C Assay for Plasminogen activator inhibitor-1 (PAI1) Biomarker Activity (AID 2283037). The conditions noted are these: primary human bronchial epithelial cells; actives raise or lower the signal. The essentials: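 Primary human bronchial epithelial cells (BE3C system) exposed 24 h; PAI-1 quantified by ELISA. Parallel sulforhodamine B staining of total protein flags cytotoxicity. Bidirectional fit versus DMSO.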

Read-out in assay [17]: urokinase plasminogen activator (uPA), PLAU (gene 5328)
Put plainly: BSK_BE3C_uPA: BioMAP Diversity Plus: BE3C Assay for urokinase plasminogen activator (uPA) Biomarker Activity (AID 2283038).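 Note: uPA protein level quantified by ELISA in cell cultures; uPA read one day after compound addition.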 The following applies: primary human bronchial epithelial cells; actives raise or lower the signal. The procedure, abridged: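 Human primary bronchial epithelial cells were exposed to chemical for 24 h, then uPA levels were measured by ELISA. Responses were fitted bidirectionally against DMSO as negative control and baseline. Parallel SRB staining of total protein gauged overt cytotoxicity.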

Read-out in assay [18]: Urokinase-type plasminogen activator receptor (uPAR), PLAUR (gene 5329)
Put plainly: BSK_BE3C_uPAR: BioMAP Diversity Plus: BE3C Assay for Urokinase-type plasminogen activator receptor (uPAR) Biomarker Activity (AID 2283039).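 Note: cells exposed to compound for one day before measurement.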 The conditions noted are these: primary human bronchial epithelial cells; actives raise or lower the signal. The procedure, abridged: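 Primary human bronchial epithelial cells dosed for 24 h; uPAR quantified by ELISA with bidirectional fitting against DMSO. Overt cytotoxicity assessed in parallel cultures by SRB total-protein staining (0.1% SRB, 560 nm).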

Read-out in assay [19]: Interleukin-6 (IL6), IL6 (gene 3569)
Put plainly: BSK_CASM3C_IL6: BioMAP Diversity Plus: CASM3C Assay for Interleukin-6 (IL6) Biomarker Activity for (AID 2283040). The following applies: primary human coronary artery smooth muscle cells; actives raise or lower the signal.

Read-out in assay [20]: Tissue plasminogen activator (tPA), PLAT (gene 5327)
As to the kind of experiment: BSK_BE3C_tPA: BioMAP Diversity Plus: BE3C Assay for Tissue plasminogen activator (tPA) Biomarker Activity (AID 2283041).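 Note: tPA level quantified by ELISA one day after compound addition.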 The following applies: primary human bronchial epithelial cells; actives raise or lower the signal. The procedure, abridged:
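Primary human bronchial epithelial cells in the BE3C system, exposed to compound for 24 h. tPA was quantified by ELISA; DMSO served as baseline, with gain or loss of signal fitted. Cytotoxicity checked in parallel cultures by SRB total-protein staining.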

Calls of active or inactive are those of the source. Rule for the calls: active = hit-call score of the fitted dose curve at least 0.9, where 1 is the maximum; inactive = score below 0.9.

Consider five compounds from PubChem BioAssay (EPA / NIEHS).

As to `CCN(CC)C(=O)C(C)Oc1cccc2ccccc12` (stereo not drawn), the result in assay [1], in assay [5], in [6], in assay [7], in [8] and in assay [9] was inactive. The outcome in assay [10], in assay [11], in assay [12], in assay [13], in assay [14] and in [15] was inactive. Also, the outcome in [16], in assay [17], in assay [18], in assay [19] and in assay [20] was inactive. Moreover, the values for the AC50 in assay [2], in assay [3] and in assay [4] were 5.16 µM (active), 5.25 µM (active) and 9.8 µM (active), respectively.

`CCC(C)n1c(=O)[nH]c(C)c(Br)c1=O` (stereo not drawn): the result in assay [1], in assay [2], in [3], in assay [4], in assay [5] and in [6] was inactive. The result in [7], in assay [8], in assay [9], in assay [10], in assay [11] and in [12] was inactive. For the same compound, the outcome in [13], in assay [14], in [15], in assay [16], in [17] and in assay [18] was inactive. The outcome in assay [19] and in assay [20] was inactive.

Turning to `CC(C)N1C(=O)c2ccccc2NS1(=O)=O`, the result in [1], in [2], in assay [3], in assay [4], in assay [5] and in assay [6] was inactive. The result in assay [7], in [8], in assay [9], in [10], in assay [11] and in [12] was inactive. In addition, the outcome in assay [13], in assay [14], in assay [16], in assay [17], in [18] and in assay [19] was inactive. The result in [20] was inactive.

`CNC(=O)N(C)c1nnc(C(C)(C)C)s1`: the result in assay [1], in assay [2], in assay [3], in assay [4], in assay [5] and in assay [6] was inactive. Further, the result in assay [7], in assay [8], in assay [9], in assay [10], in assay [11] and in [12] was inactive. Moreover, the result in [13], in [14], in assay [15], in assay [16], in [17] and in [18] was inactive. For the same compound, the result in assay [19] was inactive.

On to `CNC(=O)Oc1cccc2ccccc12`, for which the outcome in assay [1], in [3], in assay [6], in assay [7], in [8] and in assay [9] was inactive. Further, the result in assay [10], in assay [11], in assay [13], in assay [14], in [15] and in assay [16] was inactive. Further, the outcome in assay [17], in assay [18], in assay [19] and in [20] was inactive. Besides, the AC50 was 12.4 µM (active) in assay [2], 13.7 µM (active) in assay [4], 16.7 µM (active) in [5] and 20 µM (active) in [12].
